Test results taken from PubChem BioAssay AID1949 (Southern Research Institute, 2009).
Out of some 100,000 compounds screened, about 1,600 (1.6%) were called active. Roughly 3% stayed inconclusive and do not appear here. The rule behind the calls is not given here. Only a sample is shown.

test: Confirmatory growth inhibition assay against Mycobacterium tuberculosis H37Rv, potency (AID 1949);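 for inhibition: bacteria grown 7 days with compound before Alamar blue readout; 0% = untreated bacteria wells and 100% = bacteria with saturating antibiotic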; conditions: M. tuberculosis H37Rv growth inhibition; stronger effect = higher value, concentration not given here

Row | SMILES | inhibition
1 | O=C(CCCCC(=O)NC1=NCCS1)NC1=NCCS1 | 1.73% (inactive)
2 | Cc1cc(Cl)ccc1OCC(=O)NCCCn1ccnc1 | inactive
3 | COc1ccc(OC)c(NC(=O)c2cccc(F)c2)c1 | inactive
4 | CCC(=O)Nc1nnc(SCC(=O)Nc2cccc(Cl)c2)s1 | inactive
5 | CC1=CC(c2ccc(Cl)cc2)n2ncnc2N1 (centres undefined) | inactive
6 | Cc1cc(C)c(NC(=O)COc2ccc(-c3ccccc3)cc2)c(C)c1 | 0.67% (inactive)
7 | CN1C(=O)C2C(C1=O)N1C(c3cccs3)C3C(=O)N(C)C(=O)C3N1C2c1cccs1 (centres undefined) | inactive
8 | Cc1nnc(SCC(=O)Nc2cccc(Cl)c2Cl)n1-c1ccc(F)cc1 | 32.3% (inactive)
9 | Cc1cc(NC(=O)Cc2ccc(Br)cc2)no1 | inactive
10 | O=C(CSc1nc2ccccc2[nH]1)Nc1ccc(Cl)cn1 | inactive
11 | Cc1c(NC(=O)CSc2nnnn2-c2ccc(O)cc2)c(=O)n(-c2ccccc2)n1C | inactive
12 | Cc1ccc(CC(=O)Nc2ccc(S(=O)(=O)N3CCC(C)CC3)cc2)cc1 | inactive
13 | COc1cc(S(=O)(=O)NC(c2ccccc2)c2ccccc2)ccc1Cl | inactive
14 | O=C(CSc1nnc(-c2ccncc2)n1-c1ccccc1)c1ccc(Cl)cc1 | inactive
15 | COc1ccc(CC(=O)NC(=S)N2CCOCC2)cc1 | 2.63% (inactive)
16 | COc1ccc(Cl)cc1C(=O)Nc1cc(C(F)(F)F)ccc1N1CCOCC1 | inactive
17 | C=CCc1cc(OC)ccc1OCCN1CCN(C)CC1 | inactive
18 | O=C(c1csc2c1CCCC2)N1CCC2(CC1)OCCO2 | inactive
19 | C=CCN(c1ccc(C(=O)Nc2ccccc2-c2ccccc2)cc1)S(C)(=O)=O | inactive
20 | CCc1ccc(OC(C)c2nnc(SCC(=O)Nc3ccc(C)c(C)c3)n2CC)cc1 (centres undefined) | 1.06% (inactive)
21 | COc1ccc(OC)c(C2C(C#N)=C(N)OC(c3ccccc3)=C2C#N)c1 (centres undefined) | inactive
22 | Cc1ccc(C(=O)CCC(=O)Nc2ccccc2C)cc1C | inactive
23 | Cc1ccc(NC(=O)CSc2nnc(N)s2)cc1 | inactive
24 | COc1ccccc1CNC(=O)c1cc(OC)c(OC)cc1OC | 2.59% (inactive)
25 | N#Cc1ccc(NC(=S)NCCN2CCOCC2)cc1 | inactive
26 | CC(C(=O)Nc1cccc(C(F)(F)F)c1)N(c1ccc(Oc2ccccc2)cc1)S(C)(=O)=O (centres undefined) | 12.4% (inactive)
27 | O=C(C1CCN(C(=S)NC2CC2)CC1)N1CCCCCC1 | inactive

Row | SMILES | inhibition
28 | Cc1ccc(C(C)C)c(OCC(=O)NNC(=S)NCCc2ccccc2)c1 | inactive
29 | COc1ccc(CNC(=O)C2CCCN2CCc2ccccc2)cc1OC (centres undefined) | 4.85% (inactive)
30 | CCOC(=O)c1ccc(NC(=S)NNc2nc(C)cc(C)n2)cc1 | inactive
31 | CCOC(=O)C1=C(C)N=c2s/c(=C\c3c4ccccc4cc4ccccc34)c(=O)n2C1c1ccccc1Cl (centres undefined) | inactive
32 | Cc1cc(C)cc(C(=O)Nc2ccc(CN3CCOCC3)cc2)c1 | inactive
33 | CC(C)(C)C1(c2ccccc2)NC(=O)NC1=O (centres undefined) | 0.0333% (inactive)
34 | CCN(CC)CC(=O)Nc1ccccc1OC | inactive
35 | OCCNCCOc1ccc2ccccc2c1Br | inactive
36 | N#C/C(=C\C=C\c1ccccc1Cl)c1nc2ccccc2[nH]1 | inactive
37 | C=CCn1c(SCC#CCO)nc2ccccc2c1=O | inactive
38 | COc1ccccc1CCNC(=O)c1ccc(COCC(F)(F)C(F)F)cc1 | inactive
39 | CCCCOc1cccc(C(=O)NC(=S)Nc2cccnc2)c1 | inactive
40 | Cc1ccc(SCC(=O)Nc2ccc(S(=O)(=O)Nc3cccc(C(F)(F)F)c3)cc2)cc1 | inactive
41 | CCc1ccc(-n2c(C)cc(C=NO)c2C)cc1 | 17.1% (inactive)
42 | COc1ccc(S(=O)(=O)N(CC(=O)NC2CC3CCC2C3)c2ccccc2)cc1OC (centres undefined) | inactive
43 | O=C1C2CCCCC2C(=O)N1c1n[nH]c(CCc2ccccc2)n1 (centres undefined) | inactive
44 | CCc1cccc(C)c1NC(=O)CN(c1ccc(C)c(C)c1)S(=O)(=O)c1ccc(Cl)cc1 | inactive
45 | COc1ccc(NC(=S)N2CCN(Cc3cccc(F)c3)CC2)c(OC)c1 | inactive
46 | O=C(NCc1ccc2c(c1)OCO2)Nc1ccc([N+](=O)[O-])cc1 | inactive
47 | c1ccc2c(c1)nc(-c1cscn1)n2Cc1ccc(-c2nn[nH]n2)cc1 | inactive
48 | COc1ccc(S(=O)(=O)Nc2cccnc2)cc1C | inactive
49 | COc1cc(NC(=O)c2ccc(F)cc2)ccc1NC(=O)C(C)C | inactive
50 | O=C(c1cn(-c2ccccc2)nc1-c1cccnc1)n1nnc2ccccc21 | 2.67% (inactive)
51 | COc1ccc([N+](=O)[O-])cc1NC(=O)c1cc(-c2ccc(OC)c(OC)c2)nc2ccccc12 | inactive
52 | CCCN1CCN(C(=O)c2ccncc2)CC1 | 1.8% (inactive)
53 | COc1ccc2c(c1)sc1nc(-c3cc4cccc(OC)c4oc3=O)cn12 | inactive
54 | Cc1ccc(OCCSC2=NN2c2cc(C)nc(N)n2)cc1 | inactive
